Source: PubChem BioAssay (several laboratories)
Hits are enriched below; roughly 1.9% of the tested compounds scored in any of these assays.
PABP FP inh: PABP poly(A) RNA binding inhibitors, primary screen, biochemical, fluorescence polarization, uHTS. Polyadenylate-binding protein 1 (Homo sapiens), P11940. inhibition, % at 35 µM. 290,000 compounds, 1% hits. AID 2014, 2009;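 further: calls also rest on retests at 20 µM and on dose response follow-up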
GRK2 inh: compounds blocking aptamer binding on GRK2 – biochemical, human GRK2, bead flow cytometry, HTS, primary screen | inhibition of aptamer binding, % at 10 µM | 330,000 compounds, 0.59% hits | Beta-adrenergic receptor kinase 1 (Homo sapiens), P25098 | FAM-aptamer displacement from GRK2 | AID 488847, 2010;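 active means inhibition of aptamer binding above 40%, roughly 3 SD of noise, on plates passing a quality check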;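 further: median bead fluorescence of bound FAM aptamer so fluorescent compounds give negative values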
eIF4H inh: human eIF4H binding inhibitors, primary screen, translation initiation inhibitor project, biochemical, uHTS, fluorescence polarization; inhibition, % at 35 µM; 290,000 compounds, 0.94% hits; eIF4H fluorescence polarization binding assay; Eukaryotic translation initiation factor 4H (Homo sapiens), Q15056; AID 2012, 2009;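 further: calls also rest on retests at 20 µM and on dose response follow-up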
PABP1 MLLE inh: inhibitors of PABP1 MLLE–PAM2 peptide binding, primary screen, biochemical, fluorescence polarization, FITC-PAM2, GST-MLLE; AID 588489, 2011; 360,000 compounds, 0.36% hits; inhibition, % at 20 µM; Polyadenylate-binding protein 1 (Homo sapiens), P11940; in the data active means inhibition above about 35%, passing the limit was not always enough
PERK inhibitor: block of dimerizer-induced PERK translation repression, primary screen, PERK inhibitor project, CHO PERK-DD cells, SEAP luminescence, HTS; 220,000 compounds, 0.17% hits; inhibition, % at 5.6 µM; AID 1416, 2008; CHO PERK-DD fusion, SEAP luminescence translation reporter; Eukaryotic translation initiation factor 2-alpha kinase 3 (Homo sapiens), Q9NZJ5;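 active means inhibition above the mean inhibition of all tested compounds plus 3 SD, set separately per screening campaign, cut at about 2.9% in these data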;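 further: PERK kinase domain activated by AP20187 dimerizer at 100 nM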
A number is an active result; – = inactive; ? = inconclusive; · = no result shown; + = active, no number; ! = a repeat was not active. Unless noted, how the calls were made is not given here.

SMILES	PABP FP inh	GRK2 inh	eIF4H inh	PABP1 MLLE inh	PERK inhibitor
CCCn1c(C)nc2c(c1=O)c1nc3ccccc3nc1n2CCC1=CCCCC1	–	–	–	–	–
O=S(=O)(c1ccc(F)cc1)N1CN(Cc2ccco2)c2nc3ccccc3nc21	122.4	–	122.4	–	–
Cc1ccc2c(c1)NC(c1cccs1)C1=C(CC(C)(C)CC1=O)N2 (stereo not given)	11.3	–	85.7	–	–
CCOC(=O)C1=C(O)/C(=C/N(C)C)N=C1C	89.3	–	89.2	–	–
O=c1cc(-c2ccc(O)cc2)oc2c(O)c(O)c(O)c(O)c12	82.8	–	90.6	–	–
COc1ccc(OC)c(CC(=O)Nc2ccc3c(c2)c(=O)n(C)n3Cc2cccc(C(F)(F)F)c2)c1	·	·	·	–	·
CCN(CCCNC(=O)C1CCN(S(=O)(=O)CC)CC1)c1ccccc1	–	–	–	–	–
COc1cc(CCC(=O)NCc2ccc(S(N)(=O)=O)cc2)cc(OC)c1OC	–	–	–	–	·
Cc1cccc(NC(=O)CN(C)C(=O)Cc2ccc(-c3ccccc3)cc2)c1C	·	·	·	–	·
Cc1cccc(N2CSC3=C(C#N)C(c4ccc(C)o4)CC(=O)N3C2)c1 (stereo not given)	117.8	–	98.5	·	–
O=C1c2ccncc2C(=O)N1c1cccc(Cl)c1	–	–	–	–	4.0
O=C(CNc1cccc2ccccc12)N/N=C/c1ccc([N+](=O)[O-])o1	+	–	85.1	–	–
CCC1(CC)NC(=O)N(CC(=O)Nc2sc3c(c2C(N)=O)CCC3)C1=O	71	–	79	–	–
O=C(Nc1cccc(Cl)c1)c1nc[nH]c1C(=O)NCCCNC(=O)c1[nH]cnc1C(=O)Nc1cccc(Cl)c1	·	–	·	–	·
COCCCNC(=O)c1ccc(N2CCCC2)c(NS(=O)(=O)c2ccc(C)cc2)c1	–	–	–	–	–
Nc1c(-c2ccccc2)nc(Cl)nc1-c1ccccc1	–	–	–	–	–
Cc1cc(O)ccc1Nc1nc2ccccc2nc1Nc1ccc(O)cc1C	75.4	–	23.8	–	–
O=C(O)CN1C(=O)/C(=C\c2cc([N+](=O)[O-])ccc2OCc2ccccc2Cl)SC1=S	71	–	45	–	·
COc1ccc(C(=O)CCN2CCC(C)CC2)cc1	–	–	–	44	·
CC[C@@H](C)[C@H](NC(=O)Cc1c(C)c2c(cc(C)c3c(C)coc32)oc1=O)C(=O)O	–	–	–	–	·
Cc1ccc2nc(NCc3ccco3)c(C=NCc3ccco3)c(=O)n2c1	86.1	–	67.8	–	–
COc1ccc(NC(=O)c2ccc3c(=O)n(Cc4ccco4)c(=S)[nH]c3c2)c(OC)c1	14	–	70	–	–
O=C1c2ccc([N+](=O)[O-])cc2NC(c2ccco2)N1/N=C/c1ccco1 (stereo not given)	–	–	56.0	–	–
NC(=O)CSCc1nc2ccccc2s1	54.3	–	54.7	–	–
O=C(CN1CCOCC1)Nc1cc([N+](=O)[O-])ccc1Cl	–	–	+	–	–
SMILES	PABP FP inh	GRK2 inh	eIF4H inh	PABP1 MLLE inh	PERK inhibitor
COc1ccc(C(=O)Nc2ccc3nc4n(c(=O)c3c2)CCCC4)cc1[N+](=O)[O-]	86.5	–	–	·	–
COc1ccccc1C(=O)NCCn1ccc2ccccc21	–	–	–	43	–
CCn1cc(C(=O)N[C@@H](CCSC)C(=O)NCCCN2CCOCC2)c(=O)c2cc3c(cc21)OCO3	–	–	–	–	·
CCOC(=O)CSc1nc2c(sc(=S)n2-c2ccccc2OC)c(=O)n1-c1ccccc1OC	–	–	–	–	·
Cc1ccc(NS(=O)(=O)c2cc(C(=O)N(C)C)ccc2C)cc1C	–	·	–	–	–
CSc1nsc(SCC(=O)Nc2ccc3c(c2)OCCO3)n1	–	–	–	–	3.1
CCN(Cc1ccccc1)C(=O)CCS(=O)(=O)c1ccc2c(c1)NC(=O)CO2	–	–	–	–	·
O=C(CSc1nnc(Nc2ccccc2F)s1)NC1CCS(=O)(=O)C1 (stereo not given)	·	–	·	–	·
O=C(NC(=S)N1CCCCCC1)c1ccccc1Cl	–	–	–	44.0	–
Cc1cc(/C=N/NC(=O)COc2cccc3cccnc23)c(C)n1-c1ccc(O)cc1	+	–	–	–	–
CCS(=O)(=O)N1CCC(C(=O)NCc2ccc(F)cc2)CC1	–	–	–	–	3.4
O=C(O)CN1C(=O)/C(=C2\SC(=S)N(C(Cc3ccccc3)C(=O)O)C2=O)c2ccccc21 (stereo not given)	–	–	–	39	·
COc1ccc(NC(=O)c2sc3nc(C)cc(C)c3c2N)cc1	–	–	–	–	·
Cc1cc(=O)n2nc(N3CCCC(C(=O)NCCCN4C(C)CCCC4C)C3)sc2n1 (stereo not given)	·	·	·	–	·
COc1ccc(CC(=O)O/N=C(\N)c2cccc([N+](=O)[O-])c2)cc1	121.0	–	?	–	–
O=C(O)CNC(=O)CC1S/C(=N/N=C/c2ccccc2O)NC1=O (stereo not given)	–	–	–	–	–
Cc1ccc(S(=O)(=O)/C(C#N)=C/c2c(N3CCN(C)CC3)nc3ccccn3c2=O)cc1	–	–	–	–	–
Cc1ccc(NC(=O)CCCCCN2C(=O)[C@@H]3Cc4ccccc4CN3C2=O)c(C)c1	–	–	–	–	·
CCN(CC)C(=O)[C@H]1C[C@H](CC(=O)NC(C)(C)C)C(=O)N2CCc3c([nH]c4cc(CCC(=O)N(C)C)ccc34)[C@]12C	·	50.0	·	–	·
Cc1ncc([N+](=O)[O-])n1CC(C)O (stereo not given)	3.9!	–	?	–	–
CC(CC(=O)Nc1ccc(F)cc1)S(=O)(=O)c1ccc2c(c1)NC(=O)CO2 (stereo not given)	–	–	–	–	·
Cc1cc(NC(=O)CSCC(=O)N(C)Cc2ccc(Cl)c(Cl)c2)no1	55.3	–	–	–	·
O=c1oc2cc(OCc3ccc(F)cc3F)ccc2cc1-c1ccc2ccccc2n1	–	–	–	·	–
Fc1ccc(NCc2nnc(SCc3nnc(-c4ccccc4)o3)n2Cc2ccccc2)cc1	–	–	58.5	–	–
O=c1cnn([C@@H]2O[C@H](CO)[C@@H](O)[C@H]2O)c(=O)[nH]1	–	–	–	–	–
SMILES	PABP FP inh	GRK2 inh	eIF4H inh	PABP1 MLLE inh	PERK inhibitor
COc1ccc(CCNc2nc(-c3ccc(F)cc3)c(CC(=O)O)s2)cc1OC	35.4	–	–	–	·
C[n+]1ccccc1/C=C/c1ccc2ncccc2c1	57.6	–	–	–	·
O=C(O)c1cc(O)c2c(c1)[C@@H]([C@H]1c3cc(C(=O)O)cc(O)c3C(=O)c3c(O[C@@H]4O[C@H](CO)[C@@H](O)[C@H](O)[C@H]4O)cccc31)c1cccc(O[C@@H]3O[C@H](CO)[C@@H](O)[C@H](O)[C@H]3O)c1C2=O	·	100	·	·	·
COc1ccc(C2CC(c3cccs3)=Nc3ccccc3S2)cc1 (stereo not given)	–	–	–	51.3	–
COc1ccc(S(=O)(=O)NC(=O)C2(C)CCN2C(=O)Cc2cc(C)cc(C)c2)cc1OC (stereo not given)	·	·	·	–	·
O=[N+]([O-])c1ccc(-n2cnc3ccccc32)c([N+](=O)[O-])c1	–	–	–	–	–
Cc1ccc(-c2onc3ccc(C4(C)OCCO4)cc23)cc1	–	–	–	–	–
Cc1ccc(S(=O)(=O)NCc2ccccc2)cc1C(=O)N(C)Cc1ccccc1F	–	–	–	–	·
O=C1Nc2ccccc2SC(c2ccccc2)C1O (stereo not given)	49.5	–	?	–	–
